From PubChem BioAssay
Compounds with a hit are over-represented: about 8.9% of the library has one in this group of screens.
KB-3-1 tox = kills parental KB-3-1 adenocarcinoma cells | KB-3-1 viability, CellTiter-Glo ATP luminescence, 72 h | Potency, µM (titrated, usually from 46.1 µM), usual class: cytotoxic | actives 1.4% (n = 400,000); note: potency is the fitted concentration of half-maximal effect; % is set by controls: 0 for no effect and ±100 for the full control effect; nearly all actives have a fitted effect of over 60% in size
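Cells are dispensed, compounds pinned in, plates held at 37 °C for 72 h, then CellTiter-Glo is added and luminescence read after 10 minutes. Cell line: parental KB-3-1 in phenol-red-free DMEM, 10% FBS.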
MCF10A rerep = induces DNA re-replication in MCF 10a normal breast cells | MCF 10A DNA re-replication, Hoechst nuclear intensity, 48 h | Potency, µM (titrated, usually from 46.1 µM), for inactives: top-dose activity, positive = re-replication, usual class: activators | actives 2.9% (n = 350,000) | AID 624296; note: potency is the fitted concentration of half-maximal effect; % of control where 0% means no effect; nearly all actives have a fitted effect of over 50% in size
DRD3 antagonist = D3 dopamine receptor (human) antagonism; P35462; D3R cells, DiscoveRx beta-arrestin luminescence, antagonist mode; stronger effect = lower value; max response, negative = inhibition, %; actives 2.5% (n = 360,000); AID 652054; in the data active = max response below about -50%; inconclusive = no clear call, values can overlap the other calls; note: % is set by controls: 0 for no effect and ±100 for the full control effect
Target sequence (P35462 whole entry, looked up): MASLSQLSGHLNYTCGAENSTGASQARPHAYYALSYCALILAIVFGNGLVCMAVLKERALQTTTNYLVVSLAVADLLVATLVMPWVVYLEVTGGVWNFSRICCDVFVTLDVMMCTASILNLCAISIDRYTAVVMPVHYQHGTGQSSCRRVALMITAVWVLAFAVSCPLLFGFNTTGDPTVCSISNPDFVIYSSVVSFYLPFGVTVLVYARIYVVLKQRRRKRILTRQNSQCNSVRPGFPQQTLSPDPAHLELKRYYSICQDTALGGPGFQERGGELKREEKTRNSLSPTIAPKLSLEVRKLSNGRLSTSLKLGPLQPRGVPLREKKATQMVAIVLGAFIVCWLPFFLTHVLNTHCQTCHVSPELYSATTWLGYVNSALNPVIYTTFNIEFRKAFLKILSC
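Cells plated overnight at 1500 cells/well, then exposed to library compounds with dopamine controls for 90 minutes at 37 degrees C. DiscoveRx reagent added for 30–60 minutes at room temperature; luminescence read, quantitative HTS format.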
KB-V1 cytotox = KB-V1 MDR subline cytotoxicity; KB-V1 MDR cells viability, CellTiter-Glo, 72 h; Potency, µM (titrated, usually from 46.1 µM), most hits filed as cytotoxic; actives 3.4% (n = 400,000); note: potency is the fitted concentration of half-maximal effect; % is set by controls: 0 for no effect and ±100 for the full control effect; nearly all actives have a fitted effect of over 60% in size
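Compound-treated KB-V1 multidrug-resistant cells, 72 h, 37 degrees C; viability by CellTiter-Glo. Fitted qHTS curves give the values.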
D3 ag = activates the human D3 dopamine receptor | P35462 | D3R DiscoveRx beta-arrestin cells, luminescence, 90 min | max activation, % | actives 0.58% (n = 410,000); in the data active = max activation above about 30%; note: 0% is about no effect
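Agonist-mode cell screen: cells plated at 1500/well and incubated overnight at 37 °C, then exposed to library compounds for 90 min at 37 °C. Detection reagent was added for 30–60 min at room temperature, and luminescence was read.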
SW480 rereplic = induces DNA re-replication in SW480 colon adenocarcinoma cells; Potency, µM (titrated, usually from 46.1 µM), for inactives: at the highest dose re-replication activation, hits mostly activators; actives 1.8% (n = 340,000); SW480 DNA re-replication, Hoechst DNA content imaging, 48 h; AID 624297; note: potency is the fitted concentration of half-maximal effect; % of control where 0% means no effect; nearly all actives have a fitted effect of over 55% in size
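DNA re-replication was detected as more nuclei of elevated Hoechst intensity after 48 hr exposure to compound (23 nL pinned per well of 250 cells).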
Numbers without * were called inactive; i = inactive; ? = inconclusive; . = not tested or not shown. Unless noted, calls come from the whole dose curve; as a rule, active = well fitted curve in the direction sought with a large enough effect; inconclusive = small, poorly fitted or top-dose-only effect, or another doubt; inactive = no such curve, though single readings can be large; an effect the other way counts as inactive or inconclusive.

SMILES	KB-3-1 tox	MCF10A rerep	DRD3 antagonist	KB-V1 cytotox	D3 ag	SW480 rereplic
COCCCNC(=O)c1ccc(N2CCCC2)c(NS(=O)(=O)c2ccc(C)cc2)c1	i	21%	-20	i	1	?
CC(CCc1ccc(O)cc1)NCC(O)c1ccc(O)cc1 (stereo not drawn)	.	-3%	.	.	59*	2%
O=C(Nc1cccnc1)c1ccc2nc(-c3ccccc3)c(-c3ccccc3)nc2c1	i	?	11	?	5	-32%
Cc1ccnc2nc(NC(=O)c3ccco3)nn12	i	9%	-66*	i	-2	-1%
CCn1c2ccccc2c2cc(NS(=O)(=O)c3ccccc3C)ccc21	16µM*	?	-28	?	-8	?
COc1ccc(-c2cn3nc(N4CCC(C(=O)NCc5cccc(Cl)c5)CC4)sc3n2)cc1	i	.	.	i	3	.
C=CCn1c(SCc2cc(C(C)=O)ccc2OCC)nc2ccccc2c1=O	1.2µM*	1µM*	14	2.3µM*	5	1.8µM*
Cc1ccc(CNC(=O)Cn2ncn3cccc3c2=O)cc1	i	-1%	8	i	1	-3%
COc1cc(NC(=O)C2CC(c3cccc(OC)c3OC)=NO2)cc(OC)c1OC (stereo not drawn)	?	16µM*	12	i	8	?
CCNC(=S)NNC(=O)c1cccn(Cc2ccc(Cl)cc2Cl)c1=O	i	7%	-59*	?	-5	-7%
CCN1CCN(CCCNC(=O)Cn2nc(C)n3nc(-c4ccccc4)cc3c2=O)CC1	i	?	-5	i	-1	0%
COc1ccc(C)cc1NC(=O)c1cc(S(=O)(=O)N2CCCCC2)c[nH]1	.	.	.	.	-25	.
Cn1nnnc1Sc1ncnc2scc(-c3cccc(Br)c3)c12	7.3µM*	?	.	18µM*	.	?
Cc1cnc(C(=O)O)cn1	.	-1%	.	.	.	-4%
CC(C)c1cc(N2CCN(C(=O)c3ccco3)CC2)n2c(nc3ccccc32)c1C#N	i	23µM*	8	i	-3	29%
COc1ccc(C(=O)NCCN2CCN(C(=O)c3ccc(OC)cc3)CC2)cc1	i	4%	-83*	i	-15	-3%
O=C(O)c1ccc(-c2cccc(Cl)c2)o1	i	6%	?	i	5	2%
COc1ccc(Nc2ncnc3scc(-c4ccc(OC)cc4)c23)cc1	4.1µM*	5.2µM*	21	3.3µM*	0	15µM*
Cc1ccc(NC(=O)CC2Nc3ccccc3NC2=O)cc1Cl (stereo not drawn)	?	2.6µM*	3	i	-12	16µM*
COc1ccc(-c2cc(C)no2)cc1S(=O)(=O)N(C)c1ccc(C)c(C)c1	i	?	-21	i	15	-9%
COc1ccc(C(=O)OCc2c(-c3ccccc3)ncc3ccccc23)cc1	i	16µM*	-50*	i	-28	15µM*
Cc1cc(NC(=O)c2cc(-c3ccncc3)nc3c(C)cccc23)no1	3.3µM*	?	13	3.7µM*	1	6.5µM*
CCCCOc1ccc(C(O)(CC)CCN2CCOCC2)cc1 (stereo not drawn)	i	-8%	-12	?	2	-3%
COc1cccc(C(=O)CC2(O)C(=O)Nc3ccc(Cl)cc32)c1 (stereo not drawn)	i	.	.	?	0	.
Cc1ccc2c(c1)C(C)CC(C)(C)N2C(=O)NC1CCCCC1 (stereo not drawn)	i	0%	-54*	i	8	-3%
SMILES	KB-3-1 tox	MCF10A rerep	DRD3 antagonist	KB-V1 cytotox	D3 ag	SW480 rereplic
CCc1ccc2nc3sc(C(=O)N4CCc5ccccc54)c(N)c3cc2c1	.	-32%	.	.	.	-2%
COc1ccc(Cl)cc1NS(=O)(=O)c1cccc(C(=O)NC2CC2)c1	i	-5%	-28	18µM*	3	-5%
CCCCN(c1ccccc1)S(=O)(=O)c1cccc(C(=O)Nc2c(C)n(C)n(-c3ccccc3)c2=O)c1	26µM*	?	?	2.6µM*	-16	-6%
Clc1cncc(Cl)c1NNc1c2ccccc2nc2ccccc12	i	8%	6	i	5	8%
C=C1C=C(C)n2ncc(C(=O)Nc3cccc(C(=O)Nc4cccc(C(F)(F)F)c4)c3)c2N1	?	.	.	i	.	.
CCOC(=O)C1=C(C)N(c2ccc(OC)cc2)C(=O)/C1=C\c1cccs1	?	?	-20	i	72*	1%
O=C(Nc1ccccc1)NC1CCN(Cc2nnnn2C2CCCCC2)CC1	i	0%	-70*	i	-3	-1%
S=C(NCc1ccccc1)NCc1ccccc1	i	?	-14	i	6	21µM*
Cc1cc(C)cc(NC(=O)CSc2oc(-c3cccs3)nc2S(=O)(=O)c2ccc(Br)cc2)c1	i	.	.	i	3	.
Cc1nc2ccccc2nc1-c1csc(-c2ccccc2)n1	i	.	.	?	.	.
CC1(C)CC(=O)C2=C(C1)OC1=C(C(=O)CC(C)(C)C1)C2c1ccc(O)c([N+](=O)[O-])c1	i	-6%	0	i	0	7%
Cc1ccc(N2C(=O)[C@@H]3CSC(c4ccc(C(F)(F)F)cc4)N3C2=O)cc1 (stereo partly drawn)	i	.	.	i	6	.
Clc1ccc(-c2cn3c(n2)-c2ccccc2C3)cc1Cl	i	-2%	11	15µM*	1	-2%
CN=C1S/C(=C\c2ccc(N3CCOCC3)c(F)c2)C(=O)N1C	?	19%	-10	16µM*	-5	?
O=C(Cc1ccc(F)cc1)Nc1nnc2n1CCS2	i	.	.	i	-7	.
CCC1(C)Cc2c(sc3[nH]c(=O)[nH]c(=O)c23)CS1 (stereo not drawn)	i	1%	17	12µM*	10	-6%
CC1C=Cc2ccccc2N1C(=O)c1ccccc1 (stereo not drawn)	i	0%	-15	i	5	1%
O=C(c1cn(-c2ccccc2)nc1-c1ccc(F)cc1)N1CCOCC1	i	23%	15	i	2	-2%
C(=C\c1ccccc1)/CN1CCN(C(c2ccnc3ccccc23)c2nnnn2C2CCCCC2)CC1 (stereo not drawn)	?	.	?	?	-16	.
CCOC(=O)COc1ccc([N+](=O)[O-])cc1-c1ccnc2cc(-c3ccc(C)cc3)nn12	i	.	.	i	-2	.
